# Among all 310,000 compounds or so, about 2,200 (0.71%) showed an effect of 50% or more. The effect is printed as a negative number. Only a selection was taken, and strong results are over-represented in it overall.
# Target: human ether-à-go-go-related gene (hERG) potassium channel (human, UniProt Q12809)
# Assay: primary screen, population patch clamp on CHO cells stably expressing hERG; higher = less effect of the substance
# Sequence of human ether-à-go-go-related gene (hERG) potassium channel (Q12809 whole entry, looked up): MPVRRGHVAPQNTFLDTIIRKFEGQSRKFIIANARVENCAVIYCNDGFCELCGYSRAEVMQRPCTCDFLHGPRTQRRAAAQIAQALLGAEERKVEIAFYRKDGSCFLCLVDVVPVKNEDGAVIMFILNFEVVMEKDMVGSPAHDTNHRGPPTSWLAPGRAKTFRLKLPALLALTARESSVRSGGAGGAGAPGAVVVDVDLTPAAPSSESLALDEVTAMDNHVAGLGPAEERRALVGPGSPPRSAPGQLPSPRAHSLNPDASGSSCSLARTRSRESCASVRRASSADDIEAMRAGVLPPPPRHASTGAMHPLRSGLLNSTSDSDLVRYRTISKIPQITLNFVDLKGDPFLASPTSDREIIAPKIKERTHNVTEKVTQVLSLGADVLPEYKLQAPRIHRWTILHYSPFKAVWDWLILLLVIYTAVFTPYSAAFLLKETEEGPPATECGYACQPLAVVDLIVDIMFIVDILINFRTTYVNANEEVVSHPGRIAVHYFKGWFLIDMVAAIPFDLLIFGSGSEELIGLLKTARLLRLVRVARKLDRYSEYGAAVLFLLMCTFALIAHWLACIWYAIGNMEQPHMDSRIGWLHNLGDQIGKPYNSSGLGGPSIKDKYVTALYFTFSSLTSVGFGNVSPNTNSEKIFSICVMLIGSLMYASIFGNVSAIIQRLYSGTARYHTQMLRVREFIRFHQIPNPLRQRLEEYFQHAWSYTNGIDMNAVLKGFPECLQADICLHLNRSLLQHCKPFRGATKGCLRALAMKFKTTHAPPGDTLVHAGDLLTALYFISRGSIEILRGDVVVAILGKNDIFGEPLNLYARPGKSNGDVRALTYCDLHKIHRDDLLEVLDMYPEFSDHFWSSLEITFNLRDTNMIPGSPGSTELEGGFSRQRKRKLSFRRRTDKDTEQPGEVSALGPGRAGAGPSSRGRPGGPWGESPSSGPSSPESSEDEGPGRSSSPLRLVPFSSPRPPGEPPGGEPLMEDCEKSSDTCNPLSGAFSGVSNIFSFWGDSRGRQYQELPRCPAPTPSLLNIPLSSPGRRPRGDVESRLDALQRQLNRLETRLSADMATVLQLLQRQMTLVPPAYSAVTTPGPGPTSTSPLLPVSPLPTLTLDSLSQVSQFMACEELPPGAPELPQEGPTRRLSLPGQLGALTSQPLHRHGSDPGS
row,Structure (SMILES),"hERG current change (%, negative = inhibition) at 1uM [%]"
1,COc1cc(CN2CCN(c3ccccc3C)CC2)cc([N+](=O)[O-])c1O,7.17
2,COC(=O)c1ccc(N2CCCCC2)c(NS(=O)(=O)c2ccc(C)cc2)c1,12.6
3,CC(C)c1ccc(NC(=O)c2ccc3c(c2)C(=O)N(Cc2cccnc2)C3=O)cc1,8.25
4,O=c1oc2ccc(Cl)cc2cc1-c1ccccc1,16.1
5,Cc1ccc(NC(=O)NC2CC(=O)N(c3ccc4c(c3)OCCO4)C2)cc1 (stereo not shown),11.3
6,CC(=O)C[C@H]1c2ccccc2S(=O)(=O)N1C1CCCC1,14.6
7,COc1cc(C(C)=O)ccc1OCC(O)CNCC1(N2CCCCC2)CCCCC1.O=C(O)C(=O)O (stereo not shown),2.35
8,O=C(c1cccc(C(F)(F)F)c1)C1CCCN(Cc2cccn2-c2ccccn2)C1 (stereo not shown),-90.4
9,Cl.Cn1c(=N)n(CC(O)c2ccco2)c2ccccc21 (stereo not shown),1.97
10,CC(=O)NC(=S)NNC(=O)CCc1ccccc1,6.91
11,CC1CCCCC1NC(=O)CN1CCC(NC(=O)c2ccc([N+](=O)[O-])cc2)CC1 (stereo not shown),12.1
12,CC(=O)O.Cc1nc(NCCc2ccc(F)cc2)c(C#N)c(C)c1[N+](=O)[O-],-41.9
13,CCOC(=O)C1CCN(S(=O)(=O)c2ccc3[nH]c(=O)ccc3c2)CC1,-2.48
14,CCCCCn1c(SCCN2CCOCC2)nc2c1c(=O)[nH]c(=O)n2C,-40.7
15,Cc1ccc2c(c1)CCCN2C(=O)c1ccncc1,8.11
16,COc1ccc(/C=C(\NC(=O)c2ccccc2)C(=O)N2CCN(C)CC2)cc1,-75.2
17,CN(CC1CCCN(CCc2cccc(C(F)(F)F)c2)C1)C(=O)c1ccc2nc[nH]c2c1 (stereo not shown),5.78
18,CNc1ccc(/C=C/C(=O)c2cccc3ccccc23)cc1[N+](=O)[O-],7.91
19,COC(=O)c1cc2c(=O)n3ccccc3nc2n(Cc2cccnc2)c1=N,-51.5
20,CNC(=O)CC1C(=O)N(c2ccc(Cl)cc2)C(=S)N1CCc1ccc(OC)c(OC)c1 (stereo not shown),10.1
21,COc1ccc(NC(=O)Cn2nnc(C(=O)NCCc3ccc(OC)c(OC)c3)c2N)c(OC)c1,-1.5
22,COc1ccc(CCNC(=O)c2cccc3ccccc23)cc1OC,22

row,Structure (SMILES),"hERG current change (%, negative = inhibition) at 1uM [%]"
1,COc1ccc(C(=O)CN2C3=NCCCN3c3ccccc32)cc1OC,-6.85
2,COc1ccc(/C=N/NC(=O)c2ccccc2[N+](=O)[O-])cc1CN1CCc2cc(OC)c(OC)cc2C1C (stereo not shown),-10.4
3,CC(=O)Nc1ccc(N2CCC(C)CC2)c([N+](=O)[O-])c1,7.46
4,CC1(C)CC(=O)C2=C(C1)N(c1ccc(F)cc1)C(N)=C(C#N)C2c1cccs1 (stereo not shown),4.89
5,CCOC(=O)NCc1ccccc1,-5.01
6,OCCC1CN(Cc2cccn2-c2ncccn2)CCN1Cc1ccc(F)cc1 (stereo not shown),-74.7
7,CC(C)C(C)NC(=O)CSc1nnc(-c2c[nH]c3ccccc23)o1 (stereo not shown),4.32
8,Cc1ccc(NC(=O)Cn2cnc3ccccc32)cc1C,6.29
9,Cc1ccc(C(=O)c2c3ccc([N+](=O)[O-])cc3[n+]([O-])n2CCCC(N)=O)cc1,-11.4
10,CCCn1cc(CN2CCC(Cc3cccc(F)c3)(C(=O)OCC)CC2)c(C)n1,-60.3
11,COc1ccc(CCNC(=O)c2c(O)c3cccc4c3n(c2=O)CC4)cc1OC,-6.66
12,O=[N+]([O-])c1ccc(-c2ccc(S(=O)(=O)NCCN3CCCC3)cc2)cc1,-77.3
13,CS(=O)(=O)c1ccccc1C(=O)N(CCc1ccccc1)Cc1ccccc1,9.2
14,CCOC(=O)C1(CCOc2ccccc2)CCN(Cc2ccc(F)c(OC)c2)CC1,5.6
15,Nc1c(C(=O)c2ccc(Cl)cc2)oc2ccccc12,18
16,O=C(CN1CCN(Cc2ccccc2)CC1)Nc1ccccc1-c1ccccc1,-39.6
17,CN(C)CCNc1nc2c(c(=O)[nH]c(=O)n2C)n1CC(O)COc1ccc(Cl)cc1Cl (stereo not shown),-30.6
18,CCCCc1cc2c(s1)CCCC/C2=N/O,2.41
19,CCOc1ccc(NC(=O)CCC(=O)c2ccc(OC)cc2)cc1,16.1
20,Cc1sc2ncn(CC(=O)N3CCC(C(N)=O)CC3)c(=O)c2c1S(=O)(=O)N1CCOCC1,10.1
21,COc1ccccc1N1CCN(C2CCCN(C(=O)CCC(=O)N(C)C)C2)CC1 (stereo not shown),-3.24
22,COCc1cc(CN2CCN(CCc3ccccc3)C(CCO)C2)ccc1OC (stereo not shown),-32.3

row,Structure (SMILES),"hERG current change (%, negative = inhibition) at 1uM [%]"
1,Cc1ccc2nc3c(cc(C(=O)NC4CCCC4)c(=N)n3CCCn3ccnc3)c(=O)n2c1,-2.46
2,CCOc1ccccc1OCCN1CCC(Cc2ccccc2)CC1.O=C(O)C(=O)O,-53.7
3,O=C(NC(c1ccccc1)c1ccccn1)c1cccc([N+](=O)[O-])c1 (stereo not shown),12.3
4,Cc1c(C(=O)N2CCC(N3CCSCC3)CC2)oc2c(F)cccc12,2.81
5,O=C(NCc1ccccn1)c1ccc(OC2CCN(Cc3ccc(F)cc3F)CC2)cc1,0.219
6,COc1ccc(S(=O)(=O)N(C)CC(=O)Nc2ccccc2SC)cc1Cl,11.6
7,COc1ccc(/C=N/NC(=O)c2cccnc2)cc1CN1CCc2cc(OC)c(OC)cc2C1C (stereo not shown),1.82
8,CCc1ccc(CN2CCC(n3nccc3NC(=O)c3ccccc3C)CC2)cc1,-85.1
9,CCOc1c(Br)cc(CNc2ncn[nH]2)cc1OC,9.07
10,CC(OC(=O)CCC(=O)c1ccccc1)C(=O)Nc1ccc(F)cc1 (stereo not shown),-299
11,O=C(O)C(C(O)c1ccc([N+](=O)[O-])cc1)[n+]1ccccc1.[Br-] (stereo not shown),18.1
12,COC(=O)c1[nH]c2ccccc2c1NC(=O)CN1CCN(Cc2ccc3c(c2)OCO3)CC1,-70.3
13,O=C(CSc1nc(-c2cccs2)nc2ccccc12)NC1CCS(=O)(=O)C1 (stereo not shown),17.3
14,COc1ccc(/C=N\NC(=O)c2ccccc2F)cc1COc1ccc(F)cc1,16.6
15,Cc1ccc(S(=O)(=O)c2cc3c(=O)n4cccc(C)c4nc3n(C3CCCCC3)c2=N)cc1,8.4
16,Nc1nc2ccc(-c3nc4ccccc4o3)cc2s1,11.2
17,Cc1nnsc1C(=O)Nc1ccc(S(=O)(=O)N2CCCCC2C)cc1 (stereo not shown),12.5
18,Cc1ccc(C(=O)CN2C(=O)NC3(CCOc4ccccc43)C2=O)s1 (stereo not shown),2.46
19,CS(=O)(=O)n1nc(NCc2cccs2)nc1NCc1cccs1,10.5
20,CN(C)CCCN(C(=O)c1ccco1)c1nc2ccc(F)cc2s1.Cl,-37.4
21,O=[N+]([O-])c1nn(-c2ccccc2)n(O)c1=NC1CCN(Cc2ccccc2)CC1,-16
22,O=c1c2ccccc2[nH]c(=S)n1CCCN1CCN(c2ccccc2)CC1,14

row,Structure (SMILES),"hERG current change (%, negative = inhibition) at 1uM [%]"
1,O=C(Nc1ccc(C(=O)N2CCOCC2)cc1)c1cccs1,20.3
2,CCn1cc(C(=O)NCCCN2CC(C)CC(C)C2)c(=O)c2cc(S(=O)(=O)N(C)C3CCCCC3)ccc21 (stereo not shown),-91.4
3,COC(=O)c1ccc(CSc2nncn2C)cc1,-4.1
4,N=c1c(C(=O)NCC2CCCO2)cc2c(=O)n3ccccc3nc2n1Cc1ccc(Cl)cc1 (stereo not shown),-81.9
5,CN1C2C=C(N(CCc3c[nH]c4ccccc34)C(=O)c3ccc(Cl)cc3)CC1CC2.Cl (stereo not shown),-41.4
6,CCCn1c2ccccc2c2cnn(CC(=O)NCCN(CC)CC)c(=O)c21,-67
7,O=C(CN1CCN(C(=O)C2COc3ccccc3O2)CC1)Nc1ccccc1 (stereo not shown),-22.5
8,COc1ccc(CN2[C@@H](CC(C)=O)c3ccc(/C=C/C(C)=O)cc3S2(=O)=O)cc1,-0.639
9,O=C(CN1CCN(CC(=O)Nc2ccc(Cl)cc2)CC1)Nc1ccc(F)cc1,-86.9
10,Cc1ccc(C(=O)N/C(=C/c2cccs2)C(=O)N2CCCCC2)cc1,10.6
11,COCCC(=O)N1CCC(Oc2ccc(C(=O)N3C[C@@H]4CCC[C@H]3C4)cc2)CC1,5.49
12,Cc1cnc(C(=O)NNC(=O)c2ccc(Br)cc2)cn1,2.55
13,O=C(CC1SC(=Nc2ccccc2F)N(CCN2CCOCC2)C1=O)Nc1ccc(F)cc1F (stereo not shown),1.58
14,Cn1c(CCN2CCOCC2)nc2cc(NC(=O)COc3ccc(Cl)cc3)ccc21,2
15,Cc1ccc(CS(=O)(=O)Cc2ccc(C(=O)N3CCC4(CC3)OCCO4)o2)cc1,-1.4
16,Cc1c(Cl)cccc1-c1ccc(C(=O)N2CCN(c3ccc([N+](=O)[O-])cc3)CC2)o1,-1.98
17,CC(=O)c1ccc(C(=O)N2CCCC(N3CCN(c4ccc(F)cc4)CC3)C2)s1 (stereo not shown),-51.3
18,CN1CCN(C(=O)/C(=C\c2cccs2)NC(=O)c2ccco2)CC1,-65.2
19,Cc1ccc(OCC(O)CNCc2ccc(F)cc2)cc1 (stereo not shown),-14.2
20,Cc1onc(-c2ccccc2Cl)c1C(=O)N1CCN(c2ccccc2)CC1,1.1
21,OCC1(CCOc2ccccc2)CCN(Cc2ccc(OC(F)F)cc2)CC1,-87.1
22,CCCCCCC(O)(CCN1CCCCC1)c1ccccc1.Cl (stereo not shown),-17.1

# Reference: PMC4336329 (PLoS ONE, 2015)
